We go through 45 compounds from PubChem BioAssay (EPA / NIEHS).

Molecules are shown by their SMILES. Several values for one entry are separate records, joined by “and”; a condition that tells them apart may be missing. Equal entries are not always repeated. Results filed as inconclusive are left out. Activity calls are given as the source filed them. Rule for the calls, unless noted: active = hit-call score of the fitted dose curve at least 0.9, where 1 is the maximum; inactive = score below 0.9.

Test [1] concerns the target human RAR-related Orphan Receptor gamma (RORg), RORC (gene 6097) (UniProt P51449). As to the kind of experiment: ATG_RORg_TRANS: Attagene TRANS-FACTORIAL HepG2 Assay for human RAR-related Orphan Receptor gamma (RORg) (AID 2283011; active = hit-call score of the fitted dose curve at least 0.9, where 1 is the maximum). The method in brief: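 HepG2 cells transiently transfected with GAL4-UAS reporter units and chimeric RORg-Gal4 construct; after 24 h chemical exposure, reporter mRNA measured by RT-PCR with fluorescent capillary electrophoresis, gain of signal fitted against DMSO.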

Test [2] addresses Retinoic acid receptor RXR-alpha (Homo sapiens) (UniProt P19793). Briefly: ATG_RXRa_TRANS: Attagene TRANS-FACTORIAL HepG2 Assay for human Retinoid X Receptor alpha (RXRa) (AID 2283012; active = hit-call score of the fitted dose curve at least 0.9, where 1 is the maximum). The method in brief:
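Transient transfection of human HepG2 with multiple GAL4-UAS reporter constructs; 24 h compound exposure; total RNA isolated, reverse-transcribed, PCR-amplified, 6-FAM labelled, HpaI-cut, resolved by capillary electrophoresis. Positive-direction fit versus DMSO.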

For test [3], the target named is human Retinoid X Receptor beta (RXRb), RXRB (gene 6257) (UniProt P28702). Briefly: ATG_RXRb_TRANS: Attagene TRANS-FACTORIAL HepG2 Assay for human Retinoid X Receptor beta (RXRb) (AID 2283013; active = hit-call score of the fitted dose curve at least 0.9, where 1 is the maximum). The method in brief:
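Transfect HepG2 with GAL4-UAS multi-reporter constructs (chimeric NR-Gal4, TRANS format); dose compound 24 h; isolate RNA, RT-PCR, FAM primer extension, HpaI digest; quantify by capillary electrophoresis; positive direction vs DMSO.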

Read-out in test [4]: E-selectin (Homo sapiens) (UniProt P16581)
As to the kind of experiment: BSK_3C_Eselectin: BioMAP Diversity Plus: 3C Assay for Eselectin Biomarker Activity (AID 2283015).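 For outcome: cell surface E-selectin protein quantified by ELISA 24 h after dosing.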 Conditions: primary human endothelial cells (HUVEC); actives raise or lower the signal. The method in brief:
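Primary human umbilical vein endothelial cells (3C system), read 24 h after compound addition; E-selectin measured by ELISA. Bidirectional curve fitting against DMSO baseline; cytotoxicity by parallel SRB total-protein staining.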

Read-out in test [5]: Interleukin-1 alpha (IL1a), IL1A (gene 3552)
As to the kind of experiment: BSK_BE3C_IL1a: BioMAP Diversity Plus: BE3C Assay for Interleukin-1 alpha (IL1a) Biomarker Activity (AID 2283016). Conditions: primary human bronchial epithelial cells; actives raise or lower the signal. The method in brief:
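BE3C primary human bronchial epithelium; cpd 24 h; IL-1a by ELISA; bidirectional fit vs DMSO; parallel SRB (0.1% SRB, 10% TCA fix, 560 nm) for cytotoxicity.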

Read-out in test [6]: Monocyte Chemoattractant Protein-1 (MCP1), CCL2 (gene 6347)
As to the kind of experiment: BSK_3C_MCP1: BioMAP Diversity Plus: 3C Assay for Monocyte Chemoattractant Protein-1 (MCP1) Biomarker Activity (AID 2283017). Conditions: primary human endothelial cells (HUVEC); actives raise or lower the signal. An outline of the steps:
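Human umbilical vein endothelial cells (3C system) exposed to chemicals for 24 h; MCP-1 quantified by ELISA against the DMSO baseline with bidirectional fitting, and parallel SRB staining used to assess cytotoxicity.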

Read-out in test [7]: Monocyte Chemoattractant Protein-1 (MCP1), CCL2 (gene 6347)
Briefly: BSK_4H_MCP1: BioMAP Diversity Plus: 4H Assay for Monocyte Chemoattractant Protein-1 (MCP1) Biomarker Activity (AID 2283018). As to conditions: primary human endothelial cells (HUVEC); actives raise or lower the signal. An outline of the steps: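 ELISA read-out of MCP-1 from human vascular endothelial primary cells taken at 24 hours after compound exposure. Activity was fitted in both directions relative to DMSO, which served as negative control.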

Read-out in test [8]: Human Leukocyte Antigen - DR isotype (HLADR), HLA-DRA (gene 3122)
Briefly: BSK_3C_HLADR: BioMAP Diversity Plus: 3C Assay for Human Leukocyte Antigen - DR isotype (HLADR) Biomarker Activity (AID 2283019).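 For outcome: ELISA of cell-surface HLA-DR on HUVEC 24 h after dosing.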 Conditions: primary human endothelial cells (HUVEC); actives raise or lower the signal. An outline of the steps:
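HUVEC monoculture, HLA-DR measured by ELISA 24 h after chemical dosing. Fitted bidirectionally against DMSO baseline; parallel SRB staining assessed cytotoxicity, with 3C proliferation read by SRB at 48 h.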

Test [9] deals with human Thyroid Receptor alpha (THRa1), THRA (gene 7067) (UniProt P10827). As to the kind of experiment: ATG_THRa1_TRANS: Attagene TRANS-FACTORIAL HepG2 Assay for human Thyroid Receptor alpha (THRa1) (AID 2283014; active = hit-call score of the fitted dose curve at least 0.9, where 1 is the maximum). The method in brief:
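HepG2 cells transiently transfected with chimeric NR-Gal4 and GAL4-UAS reporter units, dosed 24 h. Reporter mRNA quantified by RT-PCR, fluorescent labeling, HpaI digestion and capillary electrophoresis; gain-of-signal fit versus DMSO.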

Sequence of human RAR-related Orphan Receptor gamma (RORg), RORC (gene 6097) (P51449 whole entry, looked up, the tested form may be a part): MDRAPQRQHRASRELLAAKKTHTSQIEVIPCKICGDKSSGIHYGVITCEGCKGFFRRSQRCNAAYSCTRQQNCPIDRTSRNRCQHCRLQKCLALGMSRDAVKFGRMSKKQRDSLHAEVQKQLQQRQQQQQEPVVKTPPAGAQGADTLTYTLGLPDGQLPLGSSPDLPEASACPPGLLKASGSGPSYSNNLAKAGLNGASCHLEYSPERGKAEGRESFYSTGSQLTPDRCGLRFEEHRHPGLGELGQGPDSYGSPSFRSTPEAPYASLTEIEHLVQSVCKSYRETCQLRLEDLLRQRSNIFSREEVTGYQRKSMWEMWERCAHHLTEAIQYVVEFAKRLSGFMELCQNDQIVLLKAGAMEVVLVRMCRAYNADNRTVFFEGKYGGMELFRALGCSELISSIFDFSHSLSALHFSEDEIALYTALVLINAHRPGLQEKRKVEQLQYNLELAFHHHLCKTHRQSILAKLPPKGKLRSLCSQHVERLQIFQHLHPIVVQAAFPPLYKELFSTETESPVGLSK
Sequence of Retinoic acid receptor RXR-alpha (Homo sapiens) (P19793 whole entry, looked up, the tested form may be a part): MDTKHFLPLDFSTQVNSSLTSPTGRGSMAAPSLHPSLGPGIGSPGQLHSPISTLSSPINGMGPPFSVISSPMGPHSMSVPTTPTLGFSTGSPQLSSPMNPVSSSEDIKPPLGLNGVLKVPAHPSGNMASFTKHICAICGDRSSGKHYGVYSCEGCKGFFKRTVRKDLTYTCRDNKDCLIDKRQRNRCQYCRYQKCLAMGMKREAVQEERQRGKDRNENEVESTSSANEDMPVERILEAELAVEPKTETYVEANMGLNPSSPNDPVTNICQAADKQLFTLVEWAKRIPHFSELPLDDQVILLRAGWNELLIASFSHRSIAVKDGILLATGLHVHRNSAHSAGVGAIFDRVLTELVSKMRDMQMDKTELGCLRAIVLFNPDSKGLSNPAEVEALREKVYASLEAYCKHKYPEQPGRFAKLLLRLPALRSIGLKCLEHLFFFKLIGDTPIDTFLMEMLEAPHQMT
Sequence of human Retinoid X Receptor beta (RXRb), RXRB (gene 6257) (P28702 whole entry, looked up, the tested form may be a part): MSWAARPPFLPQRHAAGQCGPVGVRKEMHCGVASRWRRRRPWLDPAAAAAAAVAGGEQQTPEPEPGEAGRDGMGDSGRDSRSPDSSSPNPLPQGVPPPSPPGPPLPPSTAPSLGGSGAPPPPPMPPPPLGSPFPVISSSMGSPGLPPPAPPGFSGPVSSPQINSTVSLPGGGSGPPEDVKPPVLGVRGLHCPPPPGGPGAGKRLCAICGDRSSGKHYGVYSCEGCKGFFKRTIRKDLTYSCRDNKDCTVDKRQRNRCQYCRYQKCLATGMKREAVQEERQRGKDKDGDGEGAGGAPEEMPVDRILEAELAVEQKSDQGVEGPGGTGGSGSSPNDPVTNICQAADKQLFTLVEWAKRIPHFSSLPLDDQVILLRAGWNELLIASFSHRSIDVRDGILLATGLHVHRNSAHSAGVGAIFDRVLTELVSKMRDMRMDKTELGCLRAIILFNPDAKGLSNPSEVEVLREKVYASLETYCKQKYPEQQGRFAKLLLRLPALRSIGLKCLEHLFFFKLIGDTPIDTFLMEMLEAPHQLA
Sequence of human Thyroid Receptor alpha (THRa1), THRA (gene 7067) (P10827 whole entry, looked up, the tested form may be a part): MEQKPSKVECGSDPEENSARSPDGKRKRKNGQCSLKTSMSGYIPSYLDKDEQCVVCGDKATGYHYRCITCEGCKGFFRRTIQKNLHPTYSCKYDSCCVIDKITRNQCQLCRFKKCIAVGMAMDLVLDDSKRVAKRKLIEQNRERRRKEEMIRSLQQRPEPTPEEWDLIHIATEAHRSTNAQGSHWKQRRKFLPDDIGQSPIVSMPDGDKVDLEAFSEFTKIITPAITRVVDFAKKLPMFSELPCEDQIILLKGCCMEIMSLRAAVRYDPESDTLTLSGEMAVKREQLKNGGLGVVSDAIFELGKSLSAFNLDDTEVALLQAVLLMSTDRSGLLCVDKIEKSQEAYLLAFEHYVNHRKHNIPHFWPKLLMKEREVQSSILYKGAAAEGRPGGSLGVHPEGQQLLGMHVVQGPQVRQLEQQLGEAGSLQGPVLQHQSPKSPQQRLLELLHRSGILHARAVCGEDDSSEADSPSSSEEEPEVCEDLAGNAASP
Sequence of E-selectin (Homo sapiens) (P16581 whole entry, looked up): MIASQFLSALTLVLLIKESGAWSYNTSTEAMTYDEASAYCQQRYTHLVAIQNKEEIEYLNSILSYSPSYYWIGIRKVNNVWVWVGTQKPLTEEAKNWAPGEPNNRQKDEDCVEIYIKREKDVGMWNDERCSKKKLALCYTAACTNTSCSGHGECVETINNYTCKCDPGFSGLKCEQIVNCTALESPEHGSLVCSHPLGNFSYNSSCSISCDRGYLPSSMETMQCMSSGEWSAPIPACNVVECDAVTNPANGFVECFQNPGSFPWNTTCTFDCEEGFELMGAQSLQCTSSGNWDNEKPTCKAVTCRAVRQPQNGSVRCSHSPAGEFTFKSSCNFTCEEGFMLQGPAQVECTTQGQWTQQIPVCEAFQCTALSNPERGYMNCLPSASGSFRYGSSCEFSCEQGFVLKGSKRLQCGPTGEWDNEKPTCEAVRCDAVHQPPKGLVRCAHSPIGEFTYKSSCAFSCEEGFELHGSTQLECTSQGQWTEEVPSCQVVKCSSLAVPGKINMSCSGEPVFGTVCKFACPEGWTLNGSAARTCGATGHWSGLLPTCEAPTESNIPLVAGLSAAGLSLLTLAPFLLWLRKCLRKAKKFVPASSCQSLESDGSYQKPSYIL

On to `NCC(F)(F)C(F)(F)C(F)(F)C(F)(F)C(F)(F)C(F)(F)F`, for which the compound was called inactive in [1], in test [2], in test [3], in [4], in [5] and in test [6]. The outcome in test [7] and in test [8] was inactive.

Regarding `O=C1c2ccccc2C(=O)c2c(Cl)cccc21`, the call in [2] and in test [9] was inactive. Moreover, the half-maximal activity concentration (AC50) in test [3] is 28.4 µM (active).

For the compound `CCCCCCCCCCCC(=O)Cl`, in [2], the compound was called inactive. For the same compound, the concentration at half-maximal activity (AC50) in test [3] is 38.5 µM (active).

For the compound `OCCCCl`, the call in test [2], in [3] and in test [9] was inactive.

For the compound `O=C(c1ccccc1)c1ccc(Cl)cc1`, the compound was classed as inactive in test [2] and in [9]. Further, in test [3], the AC50 is 68.7 µM (active).

On to `O=C1C=CC(=O)N1c1ccccc1`, for which the compound was called inactive in test [1], in [2] and in test [9].

Turning to `N#CCCOCCC#N`, the compound was classed as inactive in test [1], in [2] and in [9].

Consider `CCCCCCCCCc1ccc(OCCO)cc1`, for which the outcome in [2], in [3] and in test [9] was inactive.

For the compound `C=CC(=O)OCCC(F)(F)C(F)(F)C(F)(F)C(F)(F)F`, the outcome in [1], in [2], in [3], in test [5], in test [6] and in [7] was inactive. The result in [8] was inactive. Further, in test [4], the half-maximal activity concentration (AC50) is 33.7 µM (active) and 30 µM (active).

For the compound `OCCC(O)CO` (stereo unspecified), the compound was classed as inactive in test [2], in test [3] and in test [9].

Take `OCCCc1cccnc1`: the compound was called inactive in [1], in test [3] and in test [9].

Take `CC(=O)C=O`: the compound was called inactive in [1], in [2] and in test [9].

Take `Cc1cccc(C)n1`: the compound was classed as inactive in test [1], in test [3] and in test [9].

Turning to `CC1CCCCC1`, the call in test [1], in test [3] and in test [9] was inactive.

For `O=C(O)C(F)(F)C(F)(F)C(F)(F)OC(F)(C(F)(F)F)C(F)(F)F`, the compound was called inactive in test [1], in test [2], in [3], in test [4], in [5] and in test [6]. Also, the outcome in test [7] and in test [8] was inactive.

On to `C=CC(=O)OCC(F)(F)C(F)(F)C(F)(F)COC(=O)C=C`, for which the call in test [1], in [2] and in [9] was inactive. Further, the half-maximal activity concentration (AC50) in test [4] was 19.4 µM (active) and 32.1 µM (active); in test [5], 23.2 µM (active) and 17.5 µM (active); in [6] it was 39.6 µM (active) and 30 µM (active); in test [8], 14 µM (active) and 12.3 µM (active).

`O=C(O)C(F)(F)C(F)(F)C(F)(F)OC(F)(F)F`: the result in test [1], in test [2], in [4], in test [5], in [6] and in test [7] was inactive. Further, in test [8], the outcome was inactive.

As to `CC(C)(C)c1cc(Cc2cc(C(C)(C)C)c(O)c(C(C)(C)C)c2)cc(C(C)(C)C)c1O`, the result in [2] and in test [9] was inactive. For the same compound, the AC50 in test [3] was 15.7 µM (active).

For `O=C(Cl)c1ccc(Cl)cc1Cl`, the call in test [1] and in [9] was inactive.

On to `Oc1ccc2c(c1)CCC2`, for which the compound was classed as inactive in test [2], in test [3] and in [9].

Regarding `Nc1cc([N+](=O)[O-])cc(Cl)c1O`, the result in test [1], in test [2], in [4], in test [5], in test [6] and in test [7] was inactive. For the same compound, the result in test [8] was inactive.

Consider `NC(=O)C(F)(F)C(F)(F)C(F)(F)F`, for which the call in [1], in [2], in [4], in test [5], in [6] and in [8] was inactive.

Regarding `O=S(=O)(OCC(F)(F)F)C(F)(F)C(F)(F)C(F)(F)C(F)(F)F`, the result in [1], in test [2], in test [3], in test [4], in test [5] and in test [6] was inactive. In addition, in [8], the outcome was inactive.

Regarding `CN(C)C(C)(C)CO`, the result in test [1], in [2] and in test [9] was inactive.

As for `CCCCCCCCCCCCCC[P+](CCCC)(CCCC)CCCC`, the result in test [2] and in test [3] was inactive.

As to `O=C(O)C(F)(F)C(F)(F)C(F)(F)C(=O)O`, the call in test [1], in [2], in test [9], in test [4], in test [5] and in [6] was inactive. In test [8], the outcome was inactive.

As to `CC1=CCC(=O)O1`, the compound was classed as inactive in [2] and in [3].

For `Cc1cnccn1`, the outcome in test [1], in test [2], in test [9], in [4], in test [5] and in [6] was inactive. In addition, in test [8], the outcome was inactive.

Take `O=C1c2c(O)ccc(Nc3ccc(CCO)cc3)c2C(=O)c2c([N+](=O)[O-])ccc(O)c21`: the compound was classed as inactive in test [1], in [2], in [5] and in [6]. Also, the concentration at half-maximal activity (AC50) in [9] was 30 µM (active); in test [4], 4.35 µM (active); in test [7], 30.4 µM (active); in test [8], 10.6 µM (active).

For the compound `FC(F)(F)C(F)(F)C(F)(F)CC1CO1` (stereo unspecified), the call in test [1], in test [2], in [9], in test [4], in test [5] and in test [6] was inactive. In [8], the result was inactive.

On to `C[Si](Cl)(Cl)CCC(F)(F)C(F)(F)C(F)(F)C(F)(F)C(F)(F)C(F)(F)F`, for which the call in test [1], in test [2], in test [4], in test [5], in test [6] and in [7] was inactive. For the same compound, the result in test [8] was inactive.

Consider `CCCCCCCCCCCCC[N+](C)(C)Cc1ccccc1`, for which the call in [2], in [3] and in test [9] was inactive.

Regarding `CCN(CC)c1ccc2c(c1)Oc1cc(N(CC)CC)ccc1C21OC(=O)c2ccccc21`, the outcome in [1], in [4] and in test [5] was inactive. The AC50 in test [6] and in test [8] was 10 µM (active) each time.

With `CCN(CC)c1ccc(C=O)c(O)c1`, the call in test [1], in [3], in [4], in test [5] and in test [6] was inactive. Also, the AC50 in test [8] is 32.9 µM (active).

In the case of `COCCC(=O)OC`, the compound was called inactive in [1] and in test [9].

`CC(C)Nc1ccc(NC(C)C)c2c1C(=O)c1ccccc1C2=O`: the compound was called inactive in test [2], in test [3] and in [9].

With `CCOC(C=C(C)CCC=C(C)C)OCC`, the outcome in [2] and in [3] was inactive. Besides, the half-maximal activity concentration (AC50) in test [4] is 32.8 µM (active); in test [5], 3.97 µM (active); in [6] it was 32.1 µM (active); in test [7], 30.4 µM (active); in test [8], 35.4 µM (active).

Regarding `CC(C)=CCCC(C)O` (stereo unspecified), the outcome in [3] was inactive.

On to `CC(C)CC=C(C=O)c1ccccc1`, for which the outcome in test [3] was inactive.

On to `Brc1nc2ccccc2s1`, for which the call in test [2], in test [4], in test [5], in test [6], in [7] and in test [8] was inactive.

With `Oc1ccc(C2(c3ccc(O)c(C4CCCCC4)c3)CCCCC2)cc1C1CCCCC1`, the outcome in test [9] was inactive.

With `CC1=CC2C3C=CC(C3)C2C1C` (stereo unspecified), the compound was classed as inactive in [2], in [4], in test [5], in test [6] and in test [8].

As to `CCCCCCCC/C=C\CCCCCCCC(=O)OCC(O)CO` (stereo unspecified), the result in test [9] was inactive.

`OCC(O)CC(F)(F)C(F)(F)C(F)(F)C(F)(F)F` (stereo unspecified): the compound was called inactive in test [2], in test [4], in [5], in test [6] and in test [8].

Take `OCC1CCCO1` (stereo unspecified): the compound was classed as inactive in test [3].

A word on the AC50: it is the midpoint of the concentration-response curve, whichever way the signal moves.
